Results published in PubChem BioAssay (EPA / NIEHS).
Inconclusive results are not listed. Activity calls are given as the source filed them. Rule for the calls: active = hit-call score of the fitted dose curve at least 0.9, where 1 is the maximum; inconclusive = response in the unintended direction; inactive = score below 0.9.

Test: CCTE_Shafer_MEA_acute_LDH: CCTE's Lactate Dehydrogenase Assay for Cytotoxicity in the Neural Acute Assay, Shafer Lab (AID 2284086);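 note: active means LDH release rises above DMSO vehicle level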
Protocol: CCTE_Shafer_MEA_acute assay is conducted using Axion Biosystems 48 well microelectrode array (MEA) plates and Maestro recording system. Each well of the MEA plate contains a grid of 16 microelectrodes embedded in the culture surface. Electrically active cells, such as neurons, can be cultured over the electrodes, and electrical activity in these cells can be recorded extracellularly. The spontaneous firing of neurons is captured from each electrode on a microsecond timescale providing both temporally and spatially precise data. […] The CCTE_Shafer_MEA_acute assay uses primary cultures of rat cortical neurons. As these cultures mature over time, neural networks develop functional activity and form cohesive networks in which electrical activity can be highly coordinated. Baseline 40-minute recordings are made on days post-plating 13 or 15, followed by a secondary 40-minute recording after chemical exposure.CCTE_Shafer_MEA_acute_LDH is a component of the CCTE_Shafer_MEA_acute assay. It measures the lactate dehydrogenase enzyme activity using spectrophotometry.Data from the assay component CCTE_Shafer_MEA_acute_LDH was analyzed into 1 assay endpoint. This assay endpoint, CCTE_Shafer_MEA_acute_LDH, was analyzed in the positive analysis fitting direction relative to DMSO as the negative control and baseline of activity. Using a type of viability reporter, gain-of-signal activity can be used to understand cell viability.
Immediately following the 40 min recording in the presence of compounds, 50 uL of media was removed from each well and transferred to a sterile 96-well plate. This was used to determine LDH released from cells during compound exposure using a kit from Promega where absorbance was determined in a Molecular Devices VersaMax plate reader at 490 nm.
In the case of `Nc1ncn([C@@H]2O[C@H](CO)[C@@H](O)[C@H]2O)c(=O)n1`, the outcome is reported as “inactive”.
In the case of `CCOC(=O)c1ccccc1C(=C1C=C(Br)C(=O)C(Br)=C1)c1cc(Br)c(O)c(Br)c1`, the outcome is reported as “inactive”.
With `O=C1CCCN1CCO` the outcome was “inactive”.
With `CN1C(=O)N(C)C(O)C1O` (stereo unspecified) the outcome was “inactive”.
In the case of `CO[Si](OC)(OC)c1ccccc1`, the outcome is reported as “inactive”.
For `C=C[Si](OC(C)=O)(OC(C)=O)OC(C)=O`, the outcome was “inactive”.
In the case of `O=C(c1ccc(O)cc1)c1ccc(O)cc1O`, the outcome is reported as “inactive”.
For `CCO[Si](C)(OCC)OCC`, the outcome was “inactive”.
For `Nc1ccc(N)c(Cl)c1`, the outcome was “inactive”.
For `CCCCC(CC)COC(=O)c1ccccc1O` (stereo unspecified), the outcome was “inactive”.
With `CCCCC(CC)COCC1CO1` (stereo unspecified) the outcome was “inactive”.
